Results reported in PubChem BioAssay AID1159580 (chemical genetic matrix, 2015).
“And” between values parts separate entries of the source, which are not always exact repeats. Equal entries are not always repeated. Screen size: about 5,500 compounds; about 2,000 (36%) were called active. Roughly 18% stayed inconclusive and do not appear here. Rule as the data show it: active = normalized growth mostly below about 0.91 (no sharp cut-off); inconclusive = no clear call, values can overlap the other calls; inactive = mostly above about 0.92. This is one part of the list.

Experiment: chemical genetic growth profiling, strain panel (AID 1159580);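 also: tested at 20 µM; growth read once vehicle control cultures reached saturation at 30 °C; 1 = growth at the plate median or of vehicle wells; lower values mean less growth of the strain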
Conditions: S. cerevisiae deletion strains, growth OD

Measured: normalized growth

O=C1C(Cl)=C(Cl)C(=O)C(Cl)=C1Cl
inactive: locus YAL030W, strain snc1, hits give low values 0.986 | locus YBL061C, strain skt5, hits give low values 0.994 | locus YBR023C, strain chs3, hits give low values 0.927 | locus YBR171W, strain sec66, hits give low values 0.967 | locus YBR229C, strain ROT2, hits give low values 0.979 | locus YBR231C, strain swc5, hits give low values 0.96 | locus YCL016C, strain dcc1, hits give low values 0.919 | locus YCL029C, strain bik1, hits give low values 0.929 | locus YCL069W, strain vba3, hits give low values 0.985 | locus YCR088W, strain abp1, hits give low values 0.949 | locus YDL005C, strain med2, hits give low values 1 | locus YDL040C, strain nat1, hits give low values 0.976 | locus YDL101C, strain DUN1, hits give low values 0.941 | locus YDR001C, strain nth1, hits give low values 0.991 | locus YDR069C, strain doa4, hits give low values 0.92 | locus YDR137W, strain rgp1, hits give low values 0.978 | locus YDR159W, strain sac3, hits give low values 1.03 | locus YDR195W, strain ref2 0.894 | locus YDR297W, strain sur2, hits give low values 0.997 | locus YDR334W, strain swr1, hits give low values 0.98 | locus YDR335W, strain msn5, hits give low values 0.963 | locus YEL037C, strain rad23, hits give low values 0.99 | locus YEL061C, strain CIN8 (second series), hits give low values 0.954 | locus YER016W, strain bim1, hits give low values 0.979 | locus YER111C, strain swi4, hits give low values 0.993 | locus YGL167C, strain pmr1, hits give low values 0.982 | locus YGL173C, strain kem1, hits give low values 0.958 | locus YGL227W, strain vid30, hits give low values 0.997 | locus YGL240W, strain doc1, hits give low values 0.99 | locus YGL253W, strain hxk2, hits give low values 0.993 | locus YHR142W, strain chs7, hits give low values 0.928 | locus YJL092W, strain hpr5, hits give low values 0.94 | locus YJL095W, strain BCK1 (second series), hits give low values 0.978 | locus YJL115W, strain asf1, hits give low values 0.979 | locus YJL129C, strain trk1, hits give low values 1 | locus YJL134W, strain LCB3, hits give low values 0.937 | locus YJL154C, strain vps35, hits give low values 0.984 | locus YJL187C, strain SWE1 (second series), hits give low values 0.982
active: locus YAL013W, strain DEP1, hits give low values 0.483 | locus YAL021C, strain ccr4, hits give low values 0.883 | locus YAL026C, strain drs2, hits give low values 0.831 | locus YBR009C, strain hhf1, hits give low values 0.843 | locus YBR021W, strain FUR4, hits give low values 0.293 | locus YBR279W, strain paf1, hits give low values 0.929 | locus YCL011C, strain gbp2, hits give low values 0.865 | locus YDL035C, strain GPR1, hits give low values 0.525 | locus YDL074C, strain BRE1, hits give low values 0.531 | locus YDL134C, strain PPH21, hits give low values 0.499 | locus YDL185W, strain tfp1, hits give low values 0.118 | locus YDL192W, strain arf1, hits give low values 0.239 | locus YDR101C, strain arx1, hits give low values 0.881 | locus YDR150W, strain NUM1, hits give low values 0.79 | locus YDR162C, strain NBP2, hits give low values 0.384 | locus YDR318W, strain mcm21, hits give low values 0.181 | locus YDR388W, hits give low values 0.164 | locus YDR392W, strain spt3, hits give low values 0.686 | locus YDR502C, strain sam2, hits give low values 0.61 | locus YEL003W, strain gim4, hits give low values 0.881 | locus YEL061C, strain CIN8, hits give low values 0.711 | locus YER015W, strain faa2, hits give low values 0.878 | locus YER110C, hits give low values 0.704 | locus YER155C, strain BEM2 (second series), hits give low values 0.763 | locus YER155C, strain BEM2, hits give low values 0.509 | locus YER167W, strain BCK2, hits give low values 0.198 | locus YFR010W, strain ubp6, hits give low values 0.891 | locus YGL078C, strain dbp3, hits give low values 0.077 | locus YGL086W, strain mad1, hits give low values 0.252 | locus YGL248W, strain PDE1, hits give low values 0.502 | locus YGR078C, strain PAC10, hits give low values 0.226 | locus YGR135W, strain pre9, hits give low values 0.335 | locus YGR229C, strain SMI1, hits give low values 0.0849 | locus YGR252W, strain gcn5, hits give low values 0.195 | locus YHR013C, strain ard1, hits give low values 0.829 | locus YHR027C, strain rpn1, hits give low values 0.904 | locus YHR030C, strain SLT2, hits give low values 0.281 and 0.105 | locus YHR079C, strain IRE1 (second series), hits give low values 0.91 | locus YHR079C, strain IRE1, hits give low values 0.129 | locus YHR094C, strain hxt1, hits give low values 0.614 | locus YHR129C, strain ARP1, hits give low values 0.655 | locus YHR200W, strain rpn10, hits give low values 0.27 | locus YIL066C, strain RNR3, hits give low values 0.634 | locus YIL073C, strain SPO22, hits give low values 0.5 | locus YIL125W, strain kgd1, hits give low values 0.0634 | locus YIR030C, strain dcg1, hits give low values 0.85 | locus YJL095W, strain BCK1, hits give low values 0.724 and 0.122 | locus YJL164C, strain tpk1, hits give low values 0.892 | locus YJL166W, strain qcr8, hits give low values 0.871 | locus YJL168C, strain set2, hits give low values 0.8 | locus YJR043C, strain POL32, hits give low values 0.671 | locus YJR066W, strain TOR1, hits give low values 0.0486 | locus YJR075W, strain HOC1, hits give low values 0.566
